# Source: PubChem (Sanford-Burnham Center for Chemical Genomics)
# CYP2C9 act – human CYP2C9 activators, primary screen, biochemical, luminescence; Cytochrome P450 2C9 (Homo sapiens), P11712; recombinant CYP2C9, luciferin-H conversion; hits give high values; factor 1 = untreated enzyme, 0 = blocked; activation factor at 5 µM; hit rate 1.4% among 96,000; AID 1024, 2008;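 active means activation factor of 2 or more for CYP2C9 at a 5 µM dose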;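 further: 0 = sulfaphenazole-blocked wells and 1 = vehicle-only wells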
# Target sequence (P11712 whole entry, looked up): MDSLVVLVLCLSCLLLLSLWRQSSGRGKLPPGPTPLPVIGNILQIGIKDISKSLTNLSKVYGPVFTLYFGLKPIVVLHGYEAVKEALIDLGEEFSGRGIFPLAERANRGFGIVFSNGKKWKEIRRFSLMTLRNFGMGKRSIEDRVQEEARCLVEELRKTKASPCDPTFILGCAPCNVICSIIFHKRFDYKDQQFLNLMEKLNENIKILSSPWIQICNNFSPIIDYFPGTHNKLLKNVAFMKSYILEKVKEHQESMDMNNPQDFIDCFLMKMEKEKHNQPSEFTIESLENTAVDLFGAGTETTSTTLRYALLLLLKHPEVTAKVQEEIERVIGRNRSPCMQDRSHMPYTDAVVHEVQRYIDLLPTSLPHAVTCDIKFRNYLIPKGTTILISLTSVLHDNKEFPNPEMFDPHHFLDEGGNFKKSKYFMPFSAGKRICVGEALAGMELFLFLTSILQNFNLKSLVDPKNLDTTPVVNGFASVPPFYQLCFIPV
# CYP2C19 inhib – blockers of cytochrome P450 2C19 activity – biochemical, luminescence, ADME assay, primary screen; inhibition, % at 5 µM; CYP2C19 Supersomes, luciferin-H EGE luminescence, 30 min; hit rate 21% among 96,000; AID 778, 2007;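 active means CYP2C19 inhibition above a set limit at 5 µM in the primary screen, cut at about 50% in these data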;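 further: plate controls were negative control wells for no effect and 2.5 mM tranylcypromine positive control for full effect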
# Mac1 fbg inh – inhibitors of CD11b/CD18 adhesion to fibrinogen, primary screen, K562 cells, luminescence. Integrin beta-2 (Homo sapiens) + Integrin alpha-M (Homo sapiens), P05107+P11215. ATPlite luminescence; Mn2+ added to activate the integrin. inhibition, % at 10 µM. hit rate 0.54% among 93,000. AID 1497, 2009;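 active means primary inhibition of 50% or more at 10 µM, then 40% or more on retest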
# CYP2C9 inh – blockers of cytochrome P450 2C9 activity – biochemical, luminescence, ADME assay, primary screen; P11712; CYP2C9 Supersomes, luciferin-H conversion; inhibition, % at 5 µM; hit rate 20% among 96,000; AID 777, 2007;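 active means blocking of liver enzyme CYP2C9 beyond about 50% at 5 µM, limit read from the data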
# CD11b adhes enh – enhancers of CD11b/CD18 adhesion to fibrinogen, primary screen, K562 cells, luminescence. Integrin beta-2 (Homo sapiens) + Integrin alpha-M (Homo sapiens), P05107+P11215. hit rate 0.07% among 93,000. activation, % at 10 µM. ATPlite luminescence;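 active means 10 µM primary screen giving 50% or more activity, confirmed by 40% or more on retest at that dose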
# CYP2C19 act – human CYP2C19 activators, primary screen, biochemical, luminescence; activation factor at 5 µM; Cytochrome P450 2C19 (Homo sapiens), P33261; 96,000 tested, under 10 active; recombinant CYP2C19, luciferin-H EGE luminescence; hits give high values; 0 = fully inhibited enzyme, 1 = untreated enzyme;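 active means activation factor of at least 2 at 5 µM in the primary screen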;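 further: 0 = wells with 2.5 mM tranylcypromine and 1 = vehicle-only wells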
# Active calls of the source: *; x = no result shown. An excerpt weighted towards active compounds, which were near 28% of everything screened.
SMILES,CYP2C9 act,CYP2C19 inhib,Mac1 fbg inh,CYP2C9 inh,CD11b adhes enh,CYP2C19 act
COc1ccc(-n2cnc3cc(NS(=O)(=O)c4ccc(C)cc4)ccc32)cc1,0,91.2*,2.3,98.3*,0.0,0.1
CCCn1c(NCc2cc(C)ccc2O)nc2ccccc21,0.8,52.6*,-2.8,24.7,-4.7,0.5
O=C(CCSc1ccccc1)N1CCOCC1,1.1,36.6,21.5,-13.3,0.0,0.6
O=C(CSCc1cccc(Br)c1)N=Nc1c(O)[nH]c2ccccc12,1.1,40.8,x,-10.8,x,0.6
CCCC(=O)Nc1cc(Cl)ccc1N1CCN(C(=O)CC)CC1,0.2,86.3*,-0.6,84.6*,0.1,0.1
Cc1cc(C)c2c(c1)/C(=N/NC(=S)Nc1ccc(F)cc1)CCC2,1.3,-9.0,4.5,-26.6,0.0,1.1
Cc1ccc(-n2nnnc2SCC(=O)Nc2ccccc2N2CCCCC2)cc1C,0.9,79.7*,18.7,11.0,-6.7,0.2
Cc1ccc(C)c(-n2cc(-c3ccc(Cl)cc3)nc2SCC(=O)NC2CCS(=O)(=O)C2)c1 (stereo not drawn),x,x,0.6,x,5.7,x
CCn1cc(CNC(=O)c2cc(-c3ccccc3OC)nc3ccccc23)c(C)n1,0.7,9.1,-4.1,31.7,-3.3,0.9
CN(C)c1nc(-c2ccccc2)nnc1C(F)(F)F,1.5,24.7,-4.2,-47.4,-0.9,0.8
O=C(CSc1nnnn1-c1cccc2c1CCCC2)NC1CCCC1,3*,9.8,x,-199.5,x,0.9
Cc1nc(-c2ccccc2)cc(N2CCCC2)n1,0.7,51.3*,10.0,29.5,6.4,0.5
COc1cc(S(=O)(=O)N2CCOCC2)ccc1NC(=O)COC(=O)c1ccccn1,0.8,3.7,-9.3,19.7,-3.0,1
CCOc1cc(S(=O)(=O)NC2CCCCCC2)ccc1F,1,34.6,35.6,4.6,-3.4,0.7
CC(C)(C)NC(=O)COC(=O)/C=C/c1ccccc1[N+](=O)[O-],0.9,13.7,9.7,12.3,-0.5,0.9
O=c1[nH]c(/C(=N\O)c2ccccc2)no1,0.9,23.3,-8.1,7.8,0.2,0.8
Cc1nc(SCC(=O)N2c3ccccc3Sc3ccccc32)n[nH]1,0.6,59.9*,-6.3,36.2,0.0,0.4
O=C(O)C1C2C=CC(C2)C1C(=O)NCCc1ccncc1 (stereo not drawn),0.8,78.3*,0.9,22.9,-2.1,0.2
COC(=O)C(NC(C)=O)(Nc1nc2ccc(S(C)(=O)=O)cc2s1)C(F)(F)F (stereo not drawn),0.4,2.0,x,64.1*,x,1
COc1ccccc1C(=O)N/C(=C/c1ccc(Br)cc1)C(=O)NCC(=O)O,0.7,36.7,3.3,26.0,1.9,0.6
CCCOc1ccc(N2C(=O)CC(N3CCC(c4nncn4CC)CC3)C2=O)cc1 (stereo not drawn),0.4,15.2,2.5,64.1*,-0.7,0.8
CC1CCN(C(=O)CN(c2ccc(Cl)c(C(F)(F)F)c2)S(C)(=O)=O)CC1,2.3*,75.3*,-24.7,-133.2,-2.4,0.2
O=C(COc1nc2ccccc2nc1N1CCOCC1)N1CCc2ccccc21,1,-19.1,-4.9,3.0,-3.7,1.2
COC(=O)c1ccc(CSc2nnc(-c3ccncc3)o2)o1,0.2,90.6*,-3.9,75.8*,-1.7,0.1
COc1ccc(OC)c(/C=N\NC(=O)CSc2nnc(CCCc3ccc(OC)c(C)c3)o2)c1,0.3,64.2*,79.3,70.4*,-6.1,0.4
O=C1CS/C(=N\C(=O)N2c3ccccc3Sc3ccccc32)N1,0.3,-7.5,11.0,67.6*,20.6,1.1
CCCCOC(=O)C1CCCC(C(=O)OCCCC)N1 (stereo not drawn),0.8,17.9,-0.1,23.1,-2.0,0.8
COc1ccc(-c2nnc(SCC(=O)c3cccs3)o2)cc1,0.6,18.5,-3.5,35.2,-4.0,0.8
Cc1cc(C)n(-c2cc(-c3ccccc3)nc(C)n2)n1,0.8,22.5,4.3,21.8,2.7,0.8
